Results published in PubChem BioAssay (Tox21).
“And” between values parts separate entries of the source, which are not always exact repeats. Equal values may be shown once. Unmarked numbers belong to inactive results. Records with an inconclusive call do not appear. A call without a number means that no potency is given here. The source made the active and inactive calls. Unless noted, calls follow the shape of the dose curve; as a rule, active = well fitted curve in the direction sought with a large enough effect in the repeat runs; inconclusive = weak or mixed curves; inactive = no such curve, though single readings can be large; an effect the other way counts as inactive or inconclusive.

Tests used:
[1] = molecular target: Nuclear receptor subfamily 1 group I member 3 (Homo sapiens) (UniProt Q14994); experiment: qHTS assay to identify small molecule agonists of the constitutive androstane receptor (CAR) signaling pathway (AID 1224839); also: nearly all actives have a fitted effect of over 15% in size; also: potency is read from the fitted curve at half-maximal effect
Nuclear receptor subfamily 1 group I member 3 (Homo sapiens), sequence (Q14994 whole entry, looked up): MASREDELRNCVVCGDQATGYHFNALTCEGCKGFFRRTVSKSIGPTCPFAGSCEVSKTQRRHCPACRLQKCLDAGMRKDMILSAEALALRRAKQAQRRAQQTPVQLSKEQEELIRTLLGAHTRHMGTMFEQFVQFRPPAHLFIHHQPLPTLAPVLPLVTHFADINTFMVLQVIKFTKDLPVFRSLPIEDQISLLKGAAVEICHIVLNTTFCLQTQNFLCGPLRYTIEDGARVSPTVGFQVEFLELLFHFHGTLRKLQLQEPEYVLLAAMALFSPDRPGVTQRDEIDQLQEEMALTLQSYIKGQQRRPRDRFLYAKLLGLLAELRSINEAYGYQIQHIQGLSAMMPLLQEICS
Method in brief: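 HepG2 cells stably expressing hCAR and a CYP2B6-2.2kb luciferase reporter were treated with compounds at 15 concentrations plus 0.75 uM PK11195 (final) for 24 h at 37 C; luminescence was read after ONE-Glo addition.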

[2] = qHTS assay to identify small molecule antagonists of the estrogen related receptor signaling pathway with the pleiotropic PPARgamma coactivator (PGC) from Tox21 10K library - cell viability counter screen (AID 1224840; active = well fitted cell-killing curve with a large enough effect in the repeat runs, not every such curve was filed as active; also: nearly all actives have a fitted effect of over 40% in size; also: potency is read from the fitted curve at half-maximal effect)
Method in brief: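 PGC/ERR cells (2,000/well) plated 6 h, then compound-treated for 17.5 h at 37 C. Viability measured by CellTiter-Fluor fluorescence after 30 min at 37 C, multiplexed with the pathway assay.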

[3] = qHTS assay to identify small molecule antagonists of the estrogen related receptor signaling pathway with the pleiotropic PPARgamma coactivator (PGC) from Tox21 10K library (AID 1224841; call rule not given here; also: actives are mostly falling curves and most rising ones were filed inactive; nearly all actives have a fitted effect of over 50% in size; also: potency is read from the fitted curve at half-maximal effect)
Method in brief: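 PGC/ERR cell line, 2,000 cells/well, pre-incubated 6 hours at 37 C, then exposed to compounds for 18 hours at 37 C; luciferase read with One-Glo luminescence after 30 min at room temperature.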

[4] = qHTS assay to identify small molecule agonists of the estrogen related receptor signaling pathway with the pleiotropic PPARgamma coactivator (PGC) from Tox21 10K library (AID 1224842); also: nearly all actives have a fitted effect of over 15% in size; also: potency is read from the fitted curve at half-maximal effect
Method in brief: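 PGC/ERR reporter cells (NTP line) were seeded 2,000 per well, rested 6 h at 37 C/5% CO2, then pin-dosed with compounds in DMSO for 18 h at 37 C; luciferase read by One-Glo luminescence after 30 min at room temperature.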

[5] = molecular target: Thyrotropin receptor (Homo sapiens) (UniProt P16473); experiment: qHTS assay to identify small molecule agonists of the thyroid stimulating hormone receptor (TSHR) signaling pathway (AID 1224843; calls by dose curve; also: nearly all actives have a fitted effect of over 45% in size)
Thyrotropin receptor (Homo sapiens), sequence (P16473 whole entry, looked up): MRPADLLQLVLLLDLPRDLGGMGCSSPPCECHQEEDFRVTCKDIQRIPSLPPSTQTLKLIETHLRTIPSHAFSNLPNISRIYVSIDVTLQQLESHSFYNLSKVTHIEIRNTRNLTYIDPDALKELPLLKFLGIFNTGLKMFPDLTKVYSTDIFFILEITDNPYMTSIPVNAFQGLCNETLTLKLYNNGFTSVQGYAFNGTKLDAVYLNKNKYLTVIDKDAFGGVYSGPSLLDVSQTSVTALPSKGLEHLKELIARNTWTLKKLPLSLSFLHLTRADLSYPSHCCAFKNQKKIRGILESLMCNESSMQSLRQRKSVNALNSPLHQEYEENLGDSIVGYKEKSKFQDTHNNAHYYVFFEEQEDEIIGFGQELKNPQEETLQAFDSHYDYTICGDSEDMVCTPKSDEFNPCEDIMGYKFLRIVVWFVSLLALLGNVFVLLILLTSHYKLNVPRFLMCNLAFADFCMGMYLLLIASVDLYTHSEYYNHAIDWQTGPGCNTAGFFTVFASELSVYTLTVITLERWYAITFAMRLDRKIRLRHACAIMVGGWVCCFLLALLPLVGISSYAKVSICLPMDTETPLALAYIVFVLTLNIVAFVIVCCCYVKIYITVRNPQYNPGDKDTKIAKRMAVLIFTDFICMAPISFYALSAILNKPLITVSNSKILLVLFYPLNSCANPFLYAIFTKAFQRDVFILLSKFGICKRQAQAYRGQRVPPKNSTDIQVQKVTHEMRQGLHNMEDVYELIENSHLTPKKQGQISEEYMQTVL
Method in brief: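 TSHR-expressing HEK293 cells (800 per well) were exposed to compounds for 30 min at room temperature. cAMP was then detected by HTRF competition with cAMP-d2 and anti-cAMP cryptate, read after 1 h at room temperature. Fifteen concentrations, triplicate.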

[6] = qHTS assay to identify small molecule agonists of the hypoxia (HIF-1) signaling pathway - cell viability counter screen (AID 1224844; calls by dose curve; also: nearly all actives have a fitted effect of over 50% in size; also: potency is read from the fitted curve at half-maximal effect)
Method in brief: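 HRE-bla ME-180 cells, 2,000/well in 0.5% dialyzed FBS medium, treated 17 h at 37C with compounds. Viability read in the same wells as the bla reporter, by CellTiter-Glo luminescence after 30 min at room temperature.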

[7] = qHTS assay to identify small molecule agonists of H2AX (AID 1224845; active = well fitted activation curve with a large enough effect in the signal ratio in the repeat runs, not every such curve was filed as active; the % refers to the signal ratio)
Method in brief: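 Wild-type CHO-K1 cells plated overnight, then exposed 3 hr at 37C to compounds at 15 concentrations (0.76% DMSO). Lysed, then HTRF anti-pH2AX(S139)-cryptate/anti-H2AX-d2 detection after 24 hr at room temperature; emissions 665 and 620 nm.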

[8] = qHTS assay to identify small molecule agonists of the hypoxia (HIF-1) signaling pathway (AID 1224846; active = well fitted activation curve with a large enough effect in the signal ratio in the repeat runs, not every such curve was filed as active; the % refers to the signal ratio; also: potency is read from the fitted curve at half-maximal effect)
Method in brief: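 HRE-bla ME-180 beta-lactamase reporter cells in medium with 0.5% dialyzed FBS, pre-incubated 5 h then exposed to compounds 17 h at 37C, 5% CO2; reporter induction read with CCF4-AM FRET substrate.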

[9] = qHTS assay to identify small molecule agonists of H2AX - cell viability counter screen (AID 1224847; calls by dose curve; also: nearly all actives have a fitted effect of over 30% in size; also: potency is read from the fitted curve at half-maximal effect)
Method in brief: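 Wild-type CHO-K1 cells (10% FBS medium) were plated overnight at 37C, exposed to compounds at 15 concentrations for 3 hr at 37C (0.76% DMSO final), and viability was read as CellTiter-Glo luminescence after 30 min at room temperature.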

[10] = qHTS assay to identify small molecule antagonists of the estrogen related receptor (ERR) signaling pathway from Tox21 library (AID 1224848); also: nearly all actives have a fitted effect of over 50% in size; also: potency is read from the fitted curve at half-maximal effect
Method in brief: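 Cells: ERR line, 2,000/well; 6 h preincubation 37 C/5% CO2. Cpd in DMSO via pin tool; 18 h, 37 C. ONE-Glo, 30 min RT, luminescence.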

[11] = qHTS assay to identify small molecule agonists of the estrogen related receptor (ERR) signaling pathway from Tox21 library (AID 1224849; calls by dose curve; also: nearly all actives have a fitted effect of over 15% in size); conditions: ERR reporter cell line, ONE-Glo luciferase, 18 h
Method in brief: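 ERR reporter cells (NTP line) pre-incubated 6 hours at 37 C, then exposed to compounds for 18 hours at 37 C. ONE-Glo luciferase luminescence was read after 30 minutes at room temperature.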

[12] = qHTS RealTime-Glo MT Cell Viability Assay in HepG2 cells - 24 hour (AID 1224867); also: nearly all actives have a fitted effect of over 50% in size; also: potency is read from the fitted curve at half-maximal effect
Method in brief: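 qHTS, HepG2, 600 cells/well, RealTime-Glo (NanoLuc + prosubstrate) added with cells; 5 h preincubation; DMSO compound addition; 37 C; luminescence at 0/8/16/24/32/40 h.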

[13] = qHTS RealTime-Glo MT Cell Viability Assay in HEK293 cells - 32 hour (AID 1224868); also: nearly all actives have a fitted effect of over 50% in size; also: potency is read from the fitted curve at half-maximal effect
Method in brief: (§1)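 Assay medium contained NanoLuc luciferase plus cell-permeant prosubstrate, added with HEK293 cells at 600 cells/well. After 5 h at 37 C/5% CO2 compounds were added; plates stayed at 37 C for 40 h with serial luminescence reads.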

[14] = A CellTox Green Cytotoxicity Assay to monitor cytotoxicity in HEK293 cells - 0 hour (AID 1224869); also: nearly all actives have a fitted effect of over 50% in size
Method in brief: (§2)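 HEK293 cells, 600/well, were preincubated 5 hours and then exposed to compounds at 37 C for up to 40 hours. A cell-impermeant cyanine dye staining dead-cell DNA was read by fluorescence at 0, 8, 16, 24, 32 and 40 h time points.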

[15] = A CellTox Green Cytotoxicity Assay to monitor cytotoxicity in HEK293 cells - 40 hour (AID 1224871); also: nearly all actives have a fitted effect of over 45% in size; also: potency is read from the fitted curve at half-maximal effect
Method in brief: as §2

[16] = molecular target: Nuclear receptor subfamily 1 group I member 3 (Homo sapiens) (UniProt Q14994); experiment: qHTS assay to identify small molecule antagonists of the constitutive androstane receptor (CAR) signaling pathway (AID 1224838); also: nearly all actives have a fitted effect of over 40% in size
Method in brief: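 HepG2 cells stably carrying hCAR and a CYP2B6-2.2kb luciferase reporter, seeded 4 hrs before compound (15 concentrations). Stimulated with 50 nM CITCO for 24 hr at 37 C. ONE-Glo luminescence read after 30 min at room temperature.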

[17] = qHTS assay to identify small molecule antagonists of the constitutive androstane receptor (CAR) signaling pathway - cell viability counter screen (AID 1224837); also: nearly all actives have a fitted effect of over 45% in size
Method in brief: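 HepG2 cells stably carrying hCAR and CYP2B6-2.2kb reporter, stimulated with 50 nM CITCO and compounds at 15 concentrations for 23 h at 37 C. Viability measured by CellTiter-Fluor fluorescence.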

[18] = qHTS RealTime-Glo MT Cell Viability Assay in HepG2 cells - 40 hour (AID 1224870); also: nearly all actives have a fitted effect of over 50% in size
Method in brief: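 HepG2 cells mixed with RealTime-Glo MT reagents (NanoLuc plus cell-permeant prosubstrate) were seeded at 600 cells/well, incubated 5 h at 37 C/5% CO2, then pinned with compounds in DMSO; nonlytic luminescence tracked viability during 40 h treatment.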

[19] = qHTS RealTime-Glo MT Cell Viability Assay in HEK293 cells - 16 hour (AID 1224872)
Method in brief: as §1

Cc1cc(-c2ccc(N=Nc3cc(S(=O)(=O)O)c4ccccc4c3N)c(C)c2)ccc1N=Nc1cc(S(=O)(=O)O)c2ccccc2c1N
Potency [1]: inactive
Potency [2]: inactive
Potency [3]: 12.3 µM (active)
Potency [4]: inactive
Potency [5]: inactive
Potency [6]: inactive
Potency [7]: inactive
Potency [8]: inactive
Potency [9]: 80.4 µM (active)
Potency [10]: 5.48 µM (active)
activity change, positive = activation ([11]; at 92.4 µM (top of the series)): -50.3%
Potency [12]: inactive
Potency [13]: 2.2 µM (active)
Potency [14]: inactive
Potency [15]: 49.2 µM (active)

OCCN1CCN(CCCN2c3ccccc3Sc3ccc(C(F)(F)F)cc32)CC1
Potency [16]: inactive
Potency [1]: inactive
Potency [2]: 29.8 µM (active)
Potency [3]: inactive
Potency [5]: inactive
Potency [6]: 19 µM (active)
Potency [7]: inactive
activity change, positive = activation ([11]; at 42.5 µM (top of the series)): -32%
Potency [12]: 26.8 µM (active)
Potency [13]: 23.9 µM (active)
Potency [14]: inactive

CC(=O)[C@H]1CC[C@H]2[C@@H]3CCC4=CC(=O)CC[C@]4(C)[C@H]3CC[C@]12C
Potency [17]: inactive
Potency [3]: 27.1 µM (active) and 13.7 µM (active)
Potency [4]: inactive
Potency [5]: inactive
Potency [6]: inactive
Potency [9]: 100 µM (active) and 101 µM (active)
Potency [10]: 13.6 µM (active) and 15.4 µM (active)
activity change, positive = activation ([11]; at 92.4 µM (top of the series)): -73.5% and -66.4%
Potency [13]: 13.7 µM (active) and 17.4 µM (active)
Potency [14]: inactive
Potency [18]: inactive
Potency [15]: 24.4 µM (active) and 34.7 µM (active)

COC(=O)C1=C(C)NC(C)=C(C(=O)OCCN2CCN(C(c3ccccc3)c3ccccc3)CC2)C1c1cccc([N+](=O)[O-])c1 (centres undefined)
Potency [16]: inactive
Potency [1]: inactive
Potency [3]: 9.44 µM (active)
Potency [4]: inactive
Potency [5]: inactive
Potency [9]: inactive
Potency [10]: 11.9 µM (active)
activity change, positive = activation ([11]; at 42.5 µM (top of the series)): -44.8%
Potency [14]: inactive
Potency [15]: inactive

CC(=O)CC(=O)Nc1ccc(S(=O)(=O)O)cc1
Potency [17]: inactive
Potency [2]: inactive
Potency [5]: inactive
Potency [6]: inactive
Potency [7]: inactive
Potency [8]: inactive
Potency [12]: inactive
Potency [13]: inactive
Potency [14]: inactive
Potency [18]: inactive
Potency [15]: inactive
Potency [19]: inactive

O=[N+]([O-])c1ccc(O)cc1C(F)(F)F
Potency [1]: inactive
Potency [2]: 17.2 µM (active)
Potency [3]: inactive
Potency [5]: inactive
Potency [6]: inactive
Potency [7]: inactive
Potency [10]: 6.11 µM (active)
activity change, positive = activation ([11]; at 92.4 µM (top of the series)): -63.3%
Potency [12]: inactive
Potency [13]: 34.7 µM (active)
Potency [14]: inactive
Potency [18]: inactive
Potency [15]: inactive
Potency [19]: inactive

O=C1OC2(c3ccc(O)cc3Oc3cc(O)ccc32)c2ccc(N=C=S)cc21
Potency [2]: inactive
Potency [4]: inactive
Potency [5]: inactive
Potency [6]: inactive
Potency [9]: inactive
Potency [10]: inactive
activity change, positive = activation ([11]; at 92.4 µM (top of the series)): 3.25%
Potency [18]: inactive
Potency [15]: 12.5 µM (active)

O=S(=O)(O)c1ccccc1/C=C/c1ccc(-c2ccc(/C=C/c3ccccc3S(=O)(=O)O)cc2)cc1
Potency [16]: inactive
Potency [1]: inactive
Potency [2]: inactive
Potency [3]: inactive
Potency [4]: inactive
Potency [5]: inactive
Potency [6]: inactive
Potency [8]: 39.4 µM (active)
Potency [9]: inactive
Potency [10]: inactive
activity change, positive = activation ([11]; at 92.4 µM (top of the series)): 4.34%
Potency [12]: inactive
Potency [13]: inactive
Potency [14]: inactive
Potency [18]: inactive
Potency [15]: inactive

S=C([S-])NCCNC(=S)[S-].S=C([S-])NCCNC(=S)[S-].[Mn+2].[Zn+2]
Potency [17]: inactive
Potency [2]: inactive
Potency [5]: inactive
Potency [6]: inactive
Potency [7]: inactive
Potency [8]: inactive
Potency [9]: inactive
Potency [12]: inactive
Potency [14]: inactive
Potency [18]: inactive
Potency [15]: inactive

O=C(O)c1cc(N=Nc2ccc([N+](=O)[O-])cc2)ccc1O
Potency [16]: inactive
Potency [1]: 0.673 µM (active)
Potency [3]: inactive
Potency [4]: 9.51 µM (active)
Potency [5]: inactive
Potency [6]: inactive
Potency [9]: inactive
Potency [10]: inactive
activity change, positive = activation ([11]; at 92.4 µM (top of the series)): 93.2% (active)
Potency [12]: inactive
Potency [13]: inactive
Potency [14]: inactive
Potency [18]: inactive
Potency [15]: inactive
Potency [19]: inactive

c1ccsc1
Potency [16]: inactive
Potency [1]: inactive
Potency [2]: inactive
Potency [5]: inactive
Potency [6]: inactive
Potency [7]: inactive
Potency [8]: inactive
Potency [9]: inactive
Potency [12]: inactive
Potency [13]: inactive
Potency [14]: inactive
Potency [18]: inactive
Potency [15]: inactive
Potency [19]: inactive
